A selection: hits, their analogues and other compounds. The true share with any hit is near 2.4%.
D2 ag-1 – agonists of human D2 dopamine receptor; HEK293 T-REx D2 cells, calcium flux agonist mode; AID 485358; 0.53% of 340,000 active; P14416; activation, % at 2 µM;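 active means activation over 3 SD above normal in the single-dose calcium agonist read, cut at about 30% in these data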; further: 0% is about no effect
Target sequence (P14416 whole entry, looked up): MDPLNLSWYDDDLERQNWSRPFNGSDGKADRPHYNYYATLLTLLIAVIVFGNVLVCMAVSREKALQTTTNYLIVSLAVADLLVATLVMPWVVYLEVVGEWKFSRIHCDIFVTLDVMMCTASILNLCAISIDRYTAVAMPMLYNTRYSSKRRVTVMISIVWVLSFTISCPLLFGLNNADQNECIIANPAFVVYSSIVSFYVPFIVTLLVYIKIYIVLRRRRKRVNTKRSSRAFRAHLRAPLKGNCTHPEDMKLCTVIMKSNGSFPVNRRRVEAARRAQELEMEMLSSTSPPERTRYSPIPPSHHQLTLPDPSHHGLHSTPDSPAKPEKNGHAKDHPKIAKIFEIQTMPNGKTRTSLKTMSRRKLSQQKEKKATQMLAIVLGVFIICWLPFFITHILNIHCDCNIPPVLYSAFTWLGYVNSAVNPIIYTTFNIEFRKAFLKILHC
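Agonism scored from kinetic calcium signal (1 read/sec, 180 s) following compound pin transfer, after a 10 s baseline. Cells: HEK293 Trex line expressing inducible D2 receptor coupled to calcium, dye-loaded after overnight culture at 30 C.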
D2 antag – D2 dopamine receptor (human) antagonism; P14416; HEK293 TREx D2 cells, calcium flux, dopamine EC80; inhibition, % at 10 µM; 2% of 340,000 active; in the data active means inhibition above about 30%; inactive means below that, where a call was filed; further: 0% is about no effect
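Calcium mobilization kinetics were recorded at 1 s intervals in tetracycline-induced HEK293 T-REx D2 cells, first for 180 s after compound addition and then 180 s after EC80 dopamine.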
D2 ag-2 – agonists of human D2 dopamine receptor (beta-arrestin); P14416; DiscoveRx PathHunter D2 beta-arrestin, luminescence, 90 min; 100% = 57 uM dopamine signal; activation, % (test concentration not listed); 0.084% of 360,000 active; in the data active means activation above about 40%; inconclusive means between about 15% and that limit
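Agonist mode: compounds alone added to overnight-plated D2 PathHunter cells for 90 min at 37 C, with 57 uM final dopamine (EC100) defining full response. Beta-arrestin recruitment detected by chemiluminescent reagent, read after 1 h at ambient temperature.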
D2 PAM-1 – positively modulates the human D2 dopamine receptor allosterically; P14416; HEK293 T-REx D2, calcium flux, EC20 dopamine potentiation; potentiation, % at 10 µM; 0.34% of 340,000 active;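 active means potentiation over 3 SD above the plate norm, cut at about 30% in these data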; further: 0% is about no effect
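Potentiation of an EC20 dopamine calcium response measured kinetically over 180 s, after a preceding 180 s compound-only read flagging agonists. Cells: inducible Hek293 Trex D2 line, 4000/well, cultured overnight at 30 C before dye loading.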
D2 PAM-2 – positive allosteric modulators of human D2 dopamine receptor | P14416 | DiscoveRx D2 beta-arrestin cells, luminescence, 90 min; 100% = 57 uM dopamine signal | potentiation, % (test concentration not listed) | 0.23% of 360,000 active | AID 624464; in the data active means potentiation above about 50%; inconclusive means mostly about 30% to 49%
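PathHunter D2 cells, attached overnight at 37 deg C, received compound in DMSO plus dopamine at EC20 (50 nM final) for 90 min at 37 deg C. Beta-arrestin recruitment was read as luminescence after 1 h with detection reagent at ambient temperature.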
Numbers without * were called inactive; ? = inconclusive; . = no result given; ! = a repeat was not active.

SMILES	D2 ag-1	D2 antag	D2 ag-2	D2 PAM-1	D2 PAM-2
CCCNCC1C(Oc2ccc(Cl)cc2)C(=O)N1c1ccccc1C (stereo not drawn)	1	51*	-5	-23	-22
CCCCCC[N+](C)(C)CC/C=C1/c2ccccc2Sc2ccc(Cl)cc21	-2	75*	3	-26	-9
COc1cc(/C=C/C(=O)O)cc(S(=O)(=O)NCCCC(=O)O)c1OC	-3	-13	-4	7	0
CCCSC1=C(C#N)C(c2ccc(OC)cc2)C2=C(CC(C)(C)CC2=O)N1 (stereo not drawn)	0	42*	-3	-6	-4
CCc1ccccc1NC(=S)NC1CC2CCC(C1)N2Cc1ccco1 (stereo not drawn)	-1	7	0	-11	-24
O=C(COC(=O)C1CCN(c2ccc(C(F)(F)F)cn2)CC1)NCc1cccc(Cl)c1	2	34*	-7	4	-30
CC(C)(C)NCCOc1ccc2ccccc2c1	3	45*	-2	-21	-11
COc1cc(/C=C2\SC(=S)N(CCCCC(=O)O)C2=O)ccc1OS(=O)(=O)c1ccc(C)cc1	2	32*	5	-9	?
COc1ccc(/C=C/C2=CC(C)(C)NC(=S)N2)cc1	.	.	-4	.	-18
CCOc1ccc(S(=O)(=O)NCCC(=O)NCCOc2ccccc2)cc1	0	-8	-2	-5	?
Cc1ccc2[nH]c3c(c2c1)CN(C(=O)CN1CC(C)OC(C)C1)CC3 (stereo not drawn)	2	5	0	-4	15
CCOC(=O)c1sc2ncn(CC(=O)Nc3ccc(OCC)cc3)c(=O)c2c1C	0	.	.	-6	.
CCC(C)(C)n1nnnc1C(c1ccc(O)c(OC)c1)N1CCc2ccccc2C1 (stereo not drawn)	0	35*	-1	2	-10
CC(C)(C)c1ccc(C(=O)N2CCCCC2CCN2CCCCC2)cc1 (stereo not drawn)	-1	.	.	-14	.
Cc1noc(/C=C/N(C)C)c1S(=O)(=O)N1CCC(C(=O)NC(C)(C)C)CC1	-1	31*	0	-4	0
C[C@H](CO)N1C[C@H](C)[C@@H](CN(C)C(=O)c2ccc(N3CCN(C)CC3)cc2)OCc2cnnn2CCCC1=O	.	.	-4	.	-8
Nc1ccc(-c2c3ccc(=O)cc-3oc3cc(O)ccc23)cc1C(=O)O	92*	-33	-10	-5	-14
OC1(c2ccc(Cl)cc2)CCN(Cc2cn[nH]c2-c2ccc(F)cc2)CC1	3	56*	2	-20	-16
CCOC(=O)c1c(C=O)c2sc(C)cc2n1C	0	43*	-1	8	-6
COCCn1c(C)cc(C(=O)Cn2nc(C(=O)O)c3ccccc3c2=O)c1C	1	32*	3	-1	-8
Cc1ccc(S(=O)(=O)N(Cc2ccccc2)Cc2ccco2)cc1	0	33*	-5	-10	-7
COc1ccc(NS(=O)(=O)c2ccc(C)c(NC(=O)NC3CCCCC3)c2)cc1	-1	33*	4	-21	-16
CCN(C(=O)CSc1ncc2c(n1)-c1cc(Cl)ccc1N(Cc1ccccc1)S2(=O)=O)c1cccc(C)c1	.	.	.	6	.
CCn1c(SCc2ccccc2F)nc(=O)c2c(C(=O)OC)cc(C3CC3)nc21	.	.	.	15	.
COc1ccccc1N1CCN(CC(O)COc2ccc3c(c2)OCO3)CC1 (stereo not drawn)	0	1	-5	12	-10
SMILES	D2 ag-1	D2 antag	D2 ag-2	D2 PAM-1	D2 PAM-2
CCOc1ccccc1N1CCN(CC(O)COCc2cccs2)CC1 (stereo not drawn)	8	68*	-3	-28	-19
COc1ccc(OC)c(S(=O)(=O)N2c3ccccc3CC2C)c1 (stereo not drawn)	0	33*	-1	-5	-1
COC(=O)c1ccc(CN2C(=O)c3ccccc3C2=O)cc1	0	-10	1	3	1
Cc1ccsc1/C=N\NC(=O)CCc1c(C)n[nH]c1C	-1	-8	-6	-1	2
CCC(Sc1nc2cc(OC)c(OC)cc2c(=O)n1Cc1ccc(OC)cc1)C(=O)NCCOC (stereo not drawn)	0	-1	-2	31*!	-2
COc1ccc(C)cc1NC(=O)c1cc2c(=O)n3cccc(C)c3nc2s1	-1	.	.	18	.
Cc1ccccc1OCCN1CCCC1	3	-16	-5	-21	-4
Cc1noc(C)c1CSCC(=O)N(C)CC(=O)Nc1cccc(F)c1	1	15	-3	4	7
O=C(c1ccco1)N1CCN(Cc2c(F)cccc2Cl)CC1	.	.	-2	.	-15

Screens as filed in PubChem.
